Inconclusive results are not listed. Unless noted, calls come from the whole dose curve; as a rule, active = well fitted curve in either direction with a large enough effect (not every such curve was filed as active); inconclusive = small, poorly fitted or top-dose-only effect, or another doubt; inactive = flat fitted curve, though single readings scatter.
Key:
[1] = AP1 Signaling Pathway (AID 357); details: ME-180 AP-1-bla reporter, EGF-induced, beta-lactamase ratio, 5 h; at 17.2 µM (top of the series) unless noted; note: % is set by controls: 0 for no effect and ±100 for the full control effect
How it was run: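 Modulation of EGF-driven AP-1 transcription was assessed with a beta-lactamase reporter in ME-180 cells. Compound and EC50 EGF were co-incubated 5 hours at 37 °C before 2.5-hour CCF4 loading at room temperature and dual-emission reading.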

[2] = NFAT Signaling Pathway (AID 444); details: Jurkat NFAT-bla M1, carbachol, beta-lactamase ratio, 5 h; at 17.2 µM (top of the series) unless noted;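 note: carbachol stimulus at about its EC50 of 1 µM final; % is set by controls: 0 for no effect and ±100 for the full control effect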
How it was run: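 Jurkat cells carrying an NFAT-driven β-lactamase reporter and co-transfected muscarinic M1 receptor were treated with compound plus carbachol (1 uM final, an EC50 level) for 5 h at 37 °C. CCF4 loading followed for 1 h at RT; 460/530 nm ratio gave %activity.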

[3] = Stat Signaling Pathway (AID 446); details: ME-180 SIE beta-lactamase reporter, IL-6 stimulated, 5 h; at 17.2 µM (top of the series) unless noted;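 note: ME-180 cervical cancer cells given 40 pM IL-6 alongside compound; SIE-controlled beta-lactamase reporter measured as 460/530 nm FRET emission ratio; % is set by controls: 0 for no effect and ±100 for the full control effect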
How it was run: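 ME-180 SIE-bla cells; overnight plating; cpd + IL-6 40 pM, 5 h, 37 C; LiveBLAzer 2.5 h RT; 460/530 nm emission ratio. Normalized to 300 pM IL-6 and 125 nM JAK inhibitor controls.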

[4] = biological target: Glucocorticoid receptor (Homo sapiens) (UniProt P04150); test: GR-GFP Redistribution (AID 450;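 active = compounds whose dose series gives a full or clear partial fitted curve of increased nuclear translocation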; note: potency is the fitted concentration of half-maximal effect)
Chain of Glucocorticoid receptor (Homo sapiens) (P04150 whole entry, looked up): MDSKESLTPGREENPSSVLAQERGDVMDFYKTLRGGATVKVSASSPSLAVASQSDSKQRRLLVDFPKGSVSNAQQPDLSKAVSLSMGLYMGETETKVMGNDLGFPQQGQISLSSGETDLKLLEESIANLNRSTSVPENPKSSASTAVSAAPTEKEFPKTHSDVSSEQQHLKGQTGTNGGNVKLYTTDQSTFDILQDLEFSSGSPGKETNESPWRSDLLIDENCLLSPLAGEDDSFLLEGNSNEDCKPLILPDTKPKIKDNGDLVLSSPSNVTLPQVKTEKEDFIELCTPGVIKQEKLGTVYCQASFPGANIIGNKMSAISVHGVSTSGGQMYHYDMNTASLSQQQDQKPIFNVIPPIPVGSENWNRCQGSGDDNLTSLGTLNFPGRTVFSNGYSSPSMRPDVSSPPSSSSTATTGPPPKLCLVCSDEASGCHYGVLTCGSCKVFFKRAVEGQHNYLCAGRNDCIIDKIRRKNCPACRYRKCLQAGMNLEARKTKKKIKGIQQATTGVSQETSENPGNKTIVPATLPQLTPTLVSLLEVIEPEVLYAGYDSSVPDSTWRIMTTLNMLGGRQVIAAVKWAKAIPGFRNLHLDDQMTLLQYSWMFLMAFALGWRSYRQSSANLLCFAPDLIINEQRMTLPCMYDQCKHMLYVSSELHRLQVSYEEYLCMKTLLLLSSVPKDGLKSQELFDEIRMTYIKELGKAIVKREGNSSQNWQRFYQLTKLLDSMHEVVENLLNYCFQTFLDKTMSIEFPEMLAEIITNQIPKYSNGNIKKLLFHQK

O=C(O)c1ccc(COc2c(F)c(F)c(F)c(F)c2F)o1
inactive: activity change, negative = inhibition [1] 4.64% | activity change, negative = inhibition [2] -0.748% | activity, negative = inhibition [3] -10.8% | Potency [4] > 20.6 µM

CC(=O)c1cc(C#N)c(SCc2ccncc2)nc1C
inactive: activity change, negative = inhibition [1] -9.02% | activity change, negative = inhibition [2] -4.04% | activity, negative = inhibition [3] -3.61% | Potency [4] > 20.6 µM

COCCOC(=O)c1c(C)nc(SCC(=O)Nc2ccc(C)cc2)c(C#N)c1-c1ccco1
inactive: activity change, negative = inhibition [1] -27.8% | activity change, negative = inhibition [2] -11.8% | activity, negative = inhibition [3] -18.9% | Potency [4] > 20.6 µM

COc1ccc(C(O)C(CN2CCOCC2)c2ccccc2)cc1 (stereo not given)
inactive: activity change, negative = inhibition [1] -1.55% | activity change, negative = inhibition [2] 7.08% | activity, negative = inhibition [3] 8.61% | Potency [4] > 20.6 µM

CCn1c(SCC(=O)NC2CCCCC2C)nnc1-c1ccc(OC)cc1 (stereo not given)
inactive: activity change, negative = inhibition [1] -8.83% | activity change, negative = inhibition [2] 19.9% | activity, negative = inhibition [3] -7.61% | Potency [4] > 20.6 µM

CCN(CC)C(=O)CSC1=C(C#N)C(c2ccco2)C(C(=O)OCCOC)=C(C)N1 (stereo not given)
inactive: activity change, negative = inhibition [1] -10.6% | activity change, negative = inhibition [2] -0.498% | activity, negative = inhibition [3] 2.75% | Potency [4] > 20.6 µM

Clc1ccc(-c2cn3c(n2)CCC3)cc1
inactive: activity change, negative = inhibition [1] 4.83% | activity change, negative = inhibition [2] -26.9% | activity, negative = inhibition [3] 7.31% | Potency [4] > 20.6 µM

CCCNC1=C(C)C(=O)CC1
inactive: activity change, negative = inhibition [1] 11.1% | activity change, negative = inhibition [2] -5.45% | activity, negative = inhibition [3] 0.709% | Potency [4] > 20.6 µM

CCCCNC(=O)c1cc2n(n1)C(C(F)(F)F)CC(c1ccccc1)N2 (stereo not given)
inactive: activity change, negative = inhibition [1] -14.9% | activity change, negative = inhibition [2] 11.1% | activity, negative = inhibition [3] -0.224% | Potency [4] > 20.6 µM

CC(NC(=O)Nc1nnc(C(F)(F)F)s1)(C(F)(F)F)C(F)(F)F
inactive: activity change, negative = inhibition [1] -3.33% | activity change, negative = inhibition [2] 0.893% | activity, negative = inhibition [3] 0.617% | Potency [4] > 20.6 µM

S=c1[nH]nc(-c2ccco2)n1C1CCCCC1
inactive: activity change, negative = inhibition [1] -7.16% | activity change, negative = inhibition [2] 12.4% | activity, negative = inhibition [3] 1.34% | Potency [4] > 20.6 µM

CCCCCCC(=O)N1CCN(c2cc3c(cc2F)c(=O)c(C(=O)O)cn3CC)CC1
inactive: activity change, negative = inhibition [1] -1.28% | activity change, negative = inhibition [2] 7.84% | activity, negative = inhibition [3] 0.48% | Potency [4] > 20.6 µM

O=C(c1ccco1)N1CCN(CCOCCOc2cccc3ccccc23)CC1
inactive: activity change, negative = inhibition [1] 1.08% | activity change, negative = inhibition [2] -2.55% | activity, negative = inhibition [3] -10% | Potency [4] > 20.6 µM

CC(NC(=O)Nc1cccnc1)(C(F)(F)F)C(F)(F)F
inactive: activity change, negative = inhibition [1] -12.1% | activity change, negative = inhibition [2] -11.5% | activity, negative = inhibition [3] -3.14% | Potency [4] > 20.6 µM

COc1ccc(-n2ncc3c(NCCCn4ccnc4)ncnc32)cc1
inactive: activity change, negative = inhibition [1] -7.88% | activity change, negative = inhibition [2] -15.7% | activity, negative = inhibition [3] -5.95% | Potency [4] > 20.6 µM

Cc1cc(-c2ccc(F)cc2)nc2cc(C(N)=O)nn12
inactive: activity change, negative = inhibition [1] -15.1% | activity change, negative = inhibition [2] -2.99% | activity, negative = inhibition [3] -7.09% | Potency [4] > 20.6 µM

O=C(c1ccccc1)n1c(=S)nc2ccccn21
inactive: activity change, negative = inhibition [1] 4.19% | activity change, negative = inhibition [2] -14% | activity, negative = inhibition [3] -3.1% | Potency [4] > 20.6 µM

Cn1cc(C(=O)NCN2CCCCC2)c2ccccc21
inactive: activity change, negative = inhibition [1] -2.91% | activity change, negative = inhibition [2] -0.662% | activity, negative = inhibition [3] 3.15% | Potency [4] > 20.6 µM

Cc1ccc2[nH]c(CCN(C)C)c(CC#N)c2c1
inactive: activity change, negative = inhibition [1] 12.9% | activity change, negative = inhibition [2] 8.6% | activity, negative = inhibition [3] 5.44% | Potency [4] > 20.6 µM

COC(=O)CN(c1cc(OC)ccc1OC)S(=O)(=O)c1ccc(OC)c(OC)c1
inactive: activity change, negative = inhibition [1] -25.5% | activity change, negative = inhibition [2] 4.34% | activity, negative = inhibition [3] -5.92% | Potency [4] > 20.6 µM

CC(=O)C1=C(O)C(=O)N(c2cccc(C(=O)O)c2)C1c1ccc(F)cc1 (stereo not given)
inactive: activity change, negative = inhibition [1] 15.1% | activity change, negative = inhibition [2] 2.04% | activity, negative = inhibition [3] 4.06% | Potency [4] > 20.6 µM

CN(C)c1oc(-c2cccs2)nc1C#N
inactive: activity change, negative = inhibition [1] -7.44% | activity change, negative = inhibition [2] 8.47% | activity, negative = inhibition [3] 10.4% | Potency [4] > 20.6 µM

CCC(=O)N[C@@H]1CC(C(C)(C)NC(=O)CC)CC=C1C (stereo not given in full)
inactive: activity change, negative = inhibition [1] 8.41% | activity change, negative = inhibition [2] 6.85% | activity, negative = inhibition [3] 0.886% | Potency [4] > 20.6 µM

COc1cc(C(=O)Nc2ccccn2)cc(OC)c1OC
inactive: activity change, negative = inhibition [1] 1.72% | activity change, negative = inhibition [2] 12% | activity, negative = inhibition [3] 25.9% | Potency [4] > 20.6 µM

O=C1c2ccccc2C(=O)N1CCN1CCc2ccccc21
inactive: activity change, negative = inhibition [1] -29% | activity change, negative = inhibition [2] 1.23% | activity, negative = inhibition [3] -3.43% | Potency [4] > 20.6 µM
